Results from PubChem BioAssay AID1159580 (chemical genetic matrix, 2015).
Values joined by “and” are separate entries in the source; they are usually repeats but may differ in a detail not shown here. Identical values can stand only once. The whole screen tested about 5,500 compounds, of which about 2,000 (36%) were called active. Roughly 18% stayed inconclusive and do not appear here. Rule as the data show it: active = normalized growth mostly below about 0.91 (no sharp cut-off); inconclusive = no clear call, values can overlap the other calls; inactive = mostly above about 0.92. The list shows a part of the results.

Assay: chemical genetic growth profiling, strain panel (AID 1159580);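 also: tested at 20 µM; growth read once vehicle control cultures reached saturation at 30 °C; 1 = growth at the plate median or of vehicle wells; lower values mean less growth of the strain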
Settings: S. cerevisiae deletion strains, growth OD

Measured: normalized growth

CN(C)C(=O)Nc1ccc(Cl)c(Cl)c1
inactive: locus YAL013W, strain DEP1, active compounds read low 0.992 | locus YAL021C, strain ccr4, active compounds read low 0.964 | locus YAL026C, strain drs2, active compounds read low 0.97 | locus YAL030W, strain snc1, active compounds read low 0.987 | locus YBL061C, strain skt5, active compounds read low 0.991 | locus YBR009C, strain hhf1, active compounds read low 0.926 | locus YBR021W, strain FUR4, active compounds read low 0.904 | locus YBR023C, strain chs3, active compounds read low 0.983 | locus YBR171W, strain sec66, active compounds read low 1.01 | locus YBR229C, strain ROT2, active compounds read low 1 | locus YBR231C, strain swc5, active compounds read low 1.01 | locus YBR279W, strain paf1, active compounds read low 0.97 | locus YCL011C, strain gbp2, active compounds read low 0.954 | locus YCL016C, strain dcc1, active compounds read low 0.974 | locus YCL029C, strain bik1, active compounds read low 1.01 | locus YCL061C, strain MRC1, active compounds read low 0.958 | locus YCL069W, strain vba3, active compounds read low 0.994 | locus YCR088W, strain abp1, active compounds read low 0.991 | locus YDL005C, strain med2, active compounds read low 1 | locus YDL035C, strain GPR1, active compounds read low 0.983 | locus YDL040C, strain nat1, active compounds read low 0.991 | locus YDL074C, strain BRE1, active compounds read low 0.899 | locus YDL101C, strain DUN1, active compounds read low 0.999 | locus YDL134C, strain PPH21, active compounds read low 0.986 | locus YDL185W, strain tfp1, active compounds read low 1.02 | locus YDL192W, strain arf1, active compounds read low 1 | locus YDR001C, strain nth1, active compounds read low 0.99 | locus YDR069C, strain doa4, active compounds read low 0.987 | locus YDR101C, strain arx1, active compounds read low 1 | locus YDR137W, strain rgp1, active compounds read low 1.03 | locus YDR150W, strain NUM1, active compounds read low 0.993 | locus YDR159W, strain sac3, active compounds read low 0.989 | locus YDR162C, strain NBP2, active compounds read low 0.948 | locus YDR195W, strain ref2 1.1 | locus YDR297W, strain sur2, active compounds read low 0.98 | locus YDR318W, strain mcm21, active compounds read low 0.994 | locus YDR334W, strain swr1, active compounds read low 1.01 | locus YDR335W, strain msn5, active compounds read low 0.994 | locus YDR388W, active compounds read low 0.992 | locus YDR392W, strain spt3, active compounds read low 0.888 | locus YDR502C, strain sam2, active compounds read low 0.989 | locus YEL003W, strain gim4, active compounds read low 0.997 | locus YEL037C, strain rad23, active compounds read low 0.993 | locus YEL061C, strain CIN8 (second series), active compounds read low 1.01 | locus YEL061C, strain CIN8, active compounds read low 0.998 | locus YER015W, strain faa2, active compounds read low 0.968 | locus YER016W, strain bim1, active compounds read low 0.992 | locus YER110C, active compounds read low 1.01 | locus YER111C, strain swi4, active compounds read low 1.02 | locus YER155C, strain BEM2 (second series), active compounds read low 0.944 | locus YER155C, strain BEM2, active compounds read low 1.01 | locus YER167W, strain BCK2, active compounds read low 1 | locus YFR010W, strain ubp6, active compounds read low 0.994 | locus YGL078C, strain dbp3, active compounds read low 1.01 | locus YGL086W, strain mad1, active compounds read low 0.997 | locus YGL167C, strain pmr1, active compounds read low 0.988 | locus YGL173C, strain kem1, active compounds read low 0.993 | locus YGL227W, strain vid30, active compounds read low 0.995 | locus YGL240W, strain doc1, active compounds read low 0.967 | locus YGL248W, strain PDE1, active compounds read low 0.987 | locus YGL253W, strain hxk2, active compounds read low 0.951 | locus YGR078C, strain PAC10, active compounds read low 0.982 | locus YGR135W, strain pre9, active compounds read low 0.98 | locus YGR229C, strain SMI1, active compounds read low 0.942 | locus YGR252W, strain gcn5, active compounds read low 0.807 | locus YHR013C, strain ard1, active compounds read low 0.995 | locus YHR027C, strain rpn1, active compounds read low 1.02 | locus YHR030C, strain SLT2, active compounds read low 1.01 and 0.992 | locus YHR079C, strain IRE1 (second series), active compounds read low 0.992 | locus YHR079C, strain IRE1, active compounds read low 0.985 | locus YHR094C, strain hxt1, active compounds read low 1 | locus YHR129C, strain ARP1, active compounds read low 0.984 | locus YHR142W, strain chs7, active compounds read low 0.887 | locus YHR200W, strain rpn10, active compounds read low 0.991 | locus YIL066C, strain RNR3, active compounds read low 0.981 | locus YIL073C, strain SPO22, active compounds read low 0.981 | locus YIL125W, strain kgd1, active compounds read low 1 | locus YIR030C, strain dcg1, active compounds read low 1 | locus YJL092W, strain hpr5, active compounds read low 0.982 | locus YJL095W, strain BCK1 (second series), active compounds read low 1 | locus YJL095W, strain BCK1, active compounds read low 0.96 and 0.984 | locus YJL115W, strain asf1, active compounds read low 1 | locus YJL129C, strain trk1, active compounds read low 0.984 | locus YJL134W, strain LCB3, active compounds read low 0.996 | locus YJL154C, strain vps35, active compounds read low 0.997 | locus YJL164C, strain tpk1, active compounds read low 0.952 | locus YJL166W, strain qcr8, active compounds read low 0.976 | locus YJL168C, strain set2, active compounds read low 1 | locus YJL187C, strain SWE1 (second series), active compounds read low 0.999 | locus YJR043C, strain POL32, active compounds read low 0.88 | locus YJR066W, strain TOR1, active compounds read low 0.93
